# GLP-1R agonist: activates the human GLP-1 receptor | HEK293 GLP-1R CRE-luciferase, luminescence, 4-6 h; cells express a hypersensitive GLP-1R form | Potency, µM (series often up to 45.6 µM), most hits filed as activators | P43220 | 380,000 tested, 0.007% active
# Target sequence (P43220 whole entry, looked up): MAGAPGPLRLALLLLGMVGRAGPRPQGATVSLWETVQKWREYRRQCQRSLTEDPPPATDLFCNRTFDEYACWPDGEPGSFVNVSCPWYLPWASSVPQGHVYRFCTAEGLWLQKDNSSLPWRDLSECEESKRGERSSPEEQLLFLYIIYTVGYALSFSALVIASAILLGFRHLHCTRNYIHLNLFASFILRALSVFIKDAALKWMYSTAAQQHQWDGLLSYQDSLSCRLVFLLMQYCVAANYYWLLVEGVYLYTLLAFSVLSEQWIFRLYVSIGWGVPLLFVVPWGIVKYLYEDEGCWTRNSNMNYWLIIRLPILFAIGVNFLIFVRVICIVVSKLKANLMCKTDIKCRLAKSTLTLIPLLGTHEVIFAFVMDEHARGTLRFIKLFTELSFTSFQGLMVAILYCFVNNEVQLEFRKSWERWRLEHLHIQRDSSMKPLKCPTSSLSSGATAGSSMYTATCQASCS
# HEK293 tox: cytotoxicity in counter-screen for GLP-1R inverse agonists | HEK293 cAMP-luciferase reporter cells, luminescence, 24 h | Potency, µM (top dose mostly 38.3 µM), most hits filed as inhibitors | 410,000 tested, 0.13% active | AID 624418;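 also: loss of luciferase light is scored as toxicity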
#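 A 23 nL compound transfer followed 12 hours of cell culture at 37 deg C; exposure then lasted 24 hr. Luciferase assay detection reagent was dispensed and plates read for luminescence after a 12 min room-temperature wait.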
# BRCA1 expr up: BRCA1 expression activation | Potency, µM (series often up to 46.1 µM), usual class: activators | 380,000 tested, 1.1% active | MCF7-BRCA1-FFLuc reporter, luminescence, 48 h; response scale: scaled: vehicle 0%, 10 µM genistein 100%; also: nearly all actives have a fitted effect of over 80% in size
#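 48 h compound treatment of MCF7-BRCA1-FFLuc cells (phenol-red free MEM, 37 °C), then 15 min with luciferase substrate and luminescence imaging.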
# GLP-1R inv ag: inverse agonists of human GLP-1 receptor | P43220 | HEK293 GLP-1R CRE-luciferase, luminescence, 24 h; GLP-1R form is constitutively active | Potency, µM (highest dose often 38.3 µM), actives largely listed as inhibitors | 410,000 tested, 1.6% active | AID 624417; also: nearly all actives have a fitted effect of over 55% in size
#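 Seeding at 200 cells/uL, 12 h culture, 24 hr compound treatment, then luciferase reagent and a luminescence read; cells are HEK293 stably expressing a constitutively active GLP-1R plus cAMP-responsive luciferase.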
# Numbers stand for hits; n = inactive; u = inconclusive; x = not tested or not shown; [ ] = dose if it differs, or a comment. Most compounds without a hit are left out; they make up all but 2.6% or so of the library. Calls follow the shape of the dose curve; as a rule, active = well fitted curve in the direction sought with a large enough effect; inconclusive = small, poorly fitted or top-dose-only effect, or another doubt; inactive = no such curve, though single readings can be large; an effect the other way counts as inactive or inconclusive.
SMILES,GLP-1R agonist,HEK293 tox,BRCA1 expr up,GLP-1R inv ag
CCCCC1Cc2[nH]c(=S)[nH]c(=O)c2C(c2ccc(Cl)cc2)O1 (stereo not drawn),n,n,n,n
CCc1cc2c(=O)n(-c3ccc(C)cc3)cnc2s1,n,n,u,n
O=c1[nH]cnc2sc(-c3ccccc3)cc12,n,n,12.6µM,n
CCN(CC)C(=O)c1sc(NC(=O)c2ccncc2)c(C(=O)OC)c1C,n,n,n,n
CN=C1c2cc3cc(OC)ccc3n2CCN1Cc1ccccc1,n,n,n,5µM
COc1ccc(C(=O)COC(=O)c2cccs2)cc1,n,n,12.6µM,n
O=C(Nc1cccc(Cl)c1)Nc1nnc([C@@H]2C[C@H](O)[C@@H](CO)O2)s1,n,n,u,u
C/C(=N\NC(=O)c1ccc(Br)cc1)C1C(=O)c2ccccc2C1=O,n,10µM,n,u
N#C/C(=C\c1ccc(Cl)c([N+](=O)[O-])c1)c1ccccn1,n,n,n,n
Cc1ccccc1C(=O)Nc1c(C)nc2ccccn2c1=O,x,n,x,n
Cc1ccc(CNC(=O)Nc2cccc(C)c2)cc1,n,n,8.9µM,n
CCCCOC(=O)Nc1ccc(C(C)C)cc1,n,n,11µM,u
O=C(Oc1cccccc1=O)c1ccccc1,n,u,n,10µM
COc1ccccc1C(=O)Nc1ccc(-c2cc(C(F)(F)F)nn2-c2ccccc2)cc1,x,u,x,5.6µM
NCC(O)(c1ccc(Cl)cc1)c1ccc(Cl)cc1,n,n,n,u
CCOC(=O)CN1C(=O)S/C(=C/c2ccc3c(c2)n(C)c(=O)n3C)C1=O,n,n,5µM,n
Ic1ccc(Nc2nc(NCCN3CCOCC3)nc(N3CCCC3)n2)cc1,x,x,n,x
CN(C)c1ccc(/C=C\C=C/c2ccnc3ccccc23)cc1,x,x,n,x
O=C(CCCN1C(=O)c2cccnc2Oc2ccc(Cl)cc21)NCc1ccccc1F,x,n,x,n
CCCCN1C(=O)/C(=C/C=C2/CC(C)(C)CN2C)SC1=S,n,n,10µM,u
Cc1cc(N/N=C/c2cccc(Cl)c2)nc(NCc2ccccc2)n1,n,u,n,11.2µM
O=C1c2ccccc2C(=O)N1c1cccc(O)c1,x,x,n,x
CC(C)(C)CC(C)(C)n1nnnc1N,n,n,n,n
CC(=O)CCc1ccc(OCC(=O)Nc2cccc(S(=O)(=O)N(C)c3ccccc3)c2)cc1,n,n,n,11µM
CN(C)S(=O)(=O)c1cccc(NC(=O)COC(=O)c2cc(-c3cccc(Br)c3)nc3ccccc23)c1,n,n,n,10µM
SMILES,GLP-1R agonist,HEK293 tox,BRCA1 expr up,GLP-1R inv ag
O=c1cnn([C@@H]2O[C@H](CO)[C@@H](O)[C@H]2O)c(=O)[nH]1,n,n,n,1µM
CC(C)Cc1ccc(C(=O)NCCOc2ccccc2)o1,n,n,u,11µM
Cn1c(NCCO)nc2c1c(=O)n(Cc1cccc(F)c1)c(=O)n2C,n,n,n,n
CCCCOc1ccc(CSc2n[nH]c(C)n2)cc1,n,n,n,n
O=S(=O)(c1ccc(-c2cc(C(F)(F)F)on2)s1)N1CCN(c2ccc(F)cc2)CC1,x,n,x,n
COC(=O)c1ccc(CCc2cc(O)ccc2O)cc1,n,10µM,n,u
COc1cccc(/C=C2\CCc3ccccc3C2=O)c1,n,n,12.6µM,n
CCCCOP(=O)(OCCCC)C(Nc1ccccc1)c1ccc2c(c1)OCO2 (stereo not drawn),n,n,n,7.9µM
CC(=O)Nc1ccc(OCc2ccc3c(c2)OCO3)cc1,n,n,2.5µM,n
O=C1NN(c2cccc(Br)c2)C(=O)/C1=C\c1ccc(O)cc1,n,u,n,10µM
O=C(c1ccc(F)cc1)c1ccc(N2CCCCC2)cc1,n,n,5.01µM,u
Fc1ccc(CSc2nnc3ccccn23)c(Cl)c1,n,n[0.307 µM],10µM,n[0.307 µM]
CC(C1CC1)N(Cc1ccccc1)C(=S)Nc1cccc(C(F)(F)F)c1 (stereo not drawn),n,n,n,10µM
O=C(Nc1cccc(Cl)c1)c1ccc(NCCCN2CCOCC2)c([N+](=O)[O-])c1,n,n,n,5µM
CC1CCCC/C1=N/Nc1ccc([N+](=O)[O-])cc1[N+](=O)[O-] (stereo not drawn),n,n,n,n
Cc1ccc(/C=N/NC(=O)c2cccs2)cc1[N+](=O)[O-],n,n,13µM,n
CC(C)CNC(=O)N1[C@H](c2cccs2)[C@@H](C)C(=O)[C@@H](C)[C@@H]1c1cccs1,x,n,x,n
O=C(NCC1CC1)NC(=O)c1c(F)cccc1Cl,n,n,n,n
FC(F)(F)C(F)(F)C(F)(F)C(F)(F)C(F)(F)C(F)(F)C(F)(F)C(F)(F)Br,n,x,x,x
CCOC(=O)c1ccc(-c2c(-c3ccccc3OC)sc3ccc(OC)cc23)cc1F,n,n,n,11µM
c1ccc2c(c1)ncn2-c1ncnc2sc3c(c12)CCCC3,n,n,n,4.47µM
Cc1ccn2c(Nc3ccccc3C)c(-c3ccc(N4CCOCC4)cc3)nc2c1,x,n,x,13µM
Cc1cccc(NC(=O)Cc2noc3ccccc23)c1,n,n,11µM,n
COc1ccc(N2CCN(CC(O)COC(c3ccc(F)cc3)c3ccc(F)cc3)CC2)cc1 (stereo not drawn),n,n,n,u
CCc1nc2c(OCc3ccc(Cl)cc3)cccn2c1N(C)C(=O)c1ccco1,n,n,n,10µM
SMILES,GLP-1R agonist,HEK293 tox,BRCA1 expr up,GLP-1R inv ag
CCN(CC)CCCn1c2c(c(SCC(=O)Nc3nc4ccccc4s3)nc1=O)CCC2,n,u,n,u
O=C(Nc1cccc(Cl)c1)c1ccncc1,n,n,n,n
Cc1cccc(NC(c2ccccc2F)c2ccc3ccc(C)nc3c2O)n1 (stereo not drawn),x,n,x,n
O=C(Nc1cccc(NC(=O)c2ccccc2Cl)c1)c1ccc(F)cc1,n,n,n,u
Cc1cc(Cl)c2oc(C(=O)N3CCOCC3)c(C)c2c1,n,n,u,n
O=C(NNc1nc2ccccc2s1)C1CC1,n,n,n,n
Cc1cc(C)c(CN2CCN(C(=O)Cn3cnc4c(OCc5ccccc5)ncnc43)CC2)c(C)c1,n,n,n,6.31µM
O=C(NCc1ccccc1)c1ccc(NC(=O)c2nsc3ccccc23)cc1,x,n,x,n
